The values that follow come from PubChem BioAssay (Tox21).

Inconclusive results are not listed. A number with no mark means an inactive call. The source made the active and inactive calls. Unless noted, calls follow the shape of the dose curve; as a rule, active = well fitted curve in the direction sought with a large enough effect in the repeat runs; inconclusive = weak or mixed curves; inactive = no such curve, though single readings can be large; an effect the other way counts as inactive or inconclusive.

The nature of assay [1]: qHTS assay to identify small molecule agonists of the peroxisome proliferator-activated receptor delta (PPARd) signaling pathway - cell viability counter screen (AID 743211). Also: nearly all actives have a fitted effect of over 55% in size. Also: potency is read from the fitted curve at half-maximal effect. A digest of the protocol: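 Tox21 library compounds, delivered in DMSO, were incubated 17 h with PPARd-bla HEK293H cells; cytotoxicity was taken from CellTiter-Glo luminescence read 30 min after reagent addition.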
(qHTS replaces the single test concentration by a dilution series.)

A short description of assay [2]: qHTS assay to identify small molecule antagonists of the peroxisome proliferator-activated receptor delta (PPARd) signaling pathway - cell viability counter screen (AID 743213). Also: nearly all actives have a fitted effect of over 50% in size. Also: potency is read from the fitted curve at half-maximal effect. Summed up:
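PPARd-bla HEK293H cells (3000/well) got compound plus 300 nM L165041 agonist for 17 h at 37 C. Viability in the same wells came from CellTiter-Glo luminescence after 30 min at room temperature.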

The nature of assay [3]: qHTS assay to identify small molecule agonists of the farnesoid-X-receptor (FXR) signaling pathway - cell viability counter screen (AID 743218). Also: nearly all actives have a fitted effect of over 45% in size. Also: potency is read from the fitted curve at half-maximal effect. Summed up:
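HEK 293T FXR-bla cells; 5 h pre-incubation, 16 h compound exposure at 37 C; LiveBLAzer substrate 2 h RT, then CellTiter-Glo 30 min RT, luminescence.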

Assay [4] in a line: qHTS assay to identify small molecule antagonists of the farnesoid-X-receptor (FXR) signaling pathway - cell viability counter screen (AID 743221; active = well fitted cell-killing curve with a large enough effect in the repeat runs, not every such curve was filed as active; also: % is scaled to controls: 0 for no effect and ±100 for the full control effect; nearly all actives have a fitted effect of over 50% in size). A digest of the protocol:
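Cytotoxicity is taken from ATP luminescence (CellTiter-Glo, 30 min, room temperature) in FXR-bla HEK 293T cells previously incubated 16 h at 37 C with compound and chenodeoxycholic acid at 50 uM final.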

Assay [5] deals with Vitamin D3 receptor (Homo sapiens) (UniProt P11473). As to the kind of experiment: qHTS assay to identify small molecule agonists of the vitamin D receptor (VDR) signaling pathway (AID 743222; calls by dose curve; also: % is scaled to controls: 0 for no effect and ±100 for the full control effect). Summed up:
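VDR-bla cells, 2,000/well; 4 h preincubation 37C; cpd (DMSO) 16 h; LiveBLAzer B/G substrate 2 h RT; fluorescence intensity read.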

Assay [6] shares this target. As to the kind of experiment: qHTS assay to identify small molecule antagonists of the vitamin D receptor (VDR) signaling pathway (AID 743223; active = well fitted inhibition curve with a large enough effect in the signal ratio in the repeat runs, not every such curve was filed as active; the % refers to the signal ratio; also: % is scaled to controls: 0 for no effect and ±100 for the full control effect). Summed up:
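Quantitative HTS in VDR-bla reporter cells stimulated with 1alpha,25-dihydroxyvitamin D3, 3 nM final. Compound exposure 16 h, 37C, 5% CO2. Read-out: beta-lactamase FRET substrate fluorescence, 2 h RT.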

A short description of assay [7]: qHTS assay to identify small molecule agonists of the vitamin D receptor (VDR) signaling pathway - cell viability counter screen (AID 743224). Also: nearly all actives have a fitted effect of over 50% in size. Also: potency is read from the fitted curve at half-maximal effect. A digest of the protocol:
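Luminescence from CellTiter-Glo, read after 30 min at room temperature, reports viability of VDR-bla cells treated with compounds for 16 h at 37C in the wells used for the beta-lactamase FRET read.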

A short description of assay [8]: qHTS assay to identify small molecule antagonists of the vitamin D receptor (VDR) signaling pathway - cell viability counter screen (AID 743225). Also: nearly all actives have a fitted effect of over 50% in size. Also: potency is read from the fitted curve at half-maximal effect. Summed up:
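Same-well multiplex: following 16 h treatment of HEK 293T cells carrying a UAS-driven beta-lactamase reporter with compound and agonist (3 nM final), and a 2 h FRET substrate step, CellTiter-Glo was added and luminescence read after 30 min.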

A short description of assay [9]: qHTS assay to identify small molecule agonists of the NFkB signaling pathway - cell viability counter screen (AID 1159515; calls by dose curve; also: series mostly up to about 61 µM; % is scaled to controls: 0 for no effect and ±100 for the full control effect; nearly all actives have a fitted effect of over 55% in size). A digest of the protocol: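 Luminescence from CellTiter-Glo (30 min, room temperature) gives viability, measured in the same wells as the beta-lactamase reporter read. Cells were NFkB-bla ME-180, 2,000 per well, treated 5 hr with compounds.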

Assay [10] in a line: qHTS assay to identify small molecule agonists of the endoplasmic reticulum stress response signaling pathway (AID 1159516; active = well fitted activation curve with a large enough effect in the signal ratio in the repeat runs, not every such curve was filed as active; the % refers to the signal ratio; also: % is scaled to controls: 0 for no effect and ±100 for the full control effect). Summed up:
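Read-out is beta-lactamase cleavage of a FRET substrate (405 nm excitation; 460 and 530 nm emissions) in ESRE-bla HeLa cells after a 5 hr compound exposure at 37 C. Substrate incubation ran 2 hr at room temperature.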

A short description of assay [11]: qHTS assay to identify small molecule agonists of the endoplasmic reticulum stress response signaling pathway - cell viability counter screen (AID 1159517; calls by dose curve). A digest of the protocol: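 CellTiter-Glo was added to wells already read for beta-lactamase FRET, and luminescence was recorded 30 min later. Cells: ESRE-bla HeLa, 1,500 per well, compound exposure 5 hr at 37 C.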

A short description of assay [12]: qHTS assay to identify small molecule antagonists of the retinoid-related orphan receptor gamma (ROR-gamma) signaling pathway - cell viability counter screen (AID 1159520). Also: nearly all actives have a fitted effect of over 50% in size. Also: potency is read from the fitted curve at half-maximal effect. Summed up:
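Tet-on ROR gamma CHO cells (1,000/well) were plated 4 hr, given compounds in DMSO for 2 hr at 37 C, then induced with 1 uM final doxycycline for 16 hr. Viability was read as ATP by CellTiter-Glo luminescence after 30 min.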

Assay [13] has as its target Nuclear receptor ROR-gamma (Homo sapiens) (UniProt P51449). Kind of assay: qHTS assay to identify small molecule antagonists of the retinoid-related orphan receptor gamma (ROR-gamma) signaling pathway (AID 1159521; also: nearly all actives have a fitted effect of over 50% in size; also: potency is read from the fitted curve at half-maximal effect). Summed up:
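Inducible-expression reporter assay: doxycycline (1 uM final) switched on RORγ in CHO cells bearing a ROR response element-luciferase construct, with test compounds present from 2 h beforehand. Decreased luminescence after 16 h defined antagonist activity.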

Assay [14] can be described thus: qHTS assay to identify small molecule agonists of the AP-1 signaling pathway - cell viability counter screen (AID 1159525; calls by dose curve; also: nearly all actives have a fitted effect of over 55% in size). A digest of the protocol:
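ME-180 AP-1-bla, 2500 cells/well, Opti-MEM + 0.5% dialyzed FBS; overnight 37 °C; cpd 15-pt titration, 5 h 37 °C; CellTiter-Glo 30 min RT; luminescence read; normalised to TOAB and DMSO controls.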

Assay [15] can be described thus: qHTS assay to identify small molecule agonists of the AP-1 signaling pathway (AID 1159526; calls by dose curve; also: % is scaled to controls: 0 for no effect and ±100 for the full control effect).
For assay [16], the target named is Peroxisome proliferator-activated receptor delta (Homo sapiens) (UniProt Q03181). Kind of assay: qHTS assay to identify small molecule agonists of the peroxisome proliferator-activated receptor delta (PPARd) signaling pathway (AID 743212; calls by dose curve; also: % is scaled to controls: 0 for no effect and ±100 for the full control effect). A digest of the protocol:
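A PPARd-bla HEK293H line with beta-lactamase under an Upstream Activator Sequence is treated with compounds at 37 C. Substrate loading for 2 h at room temperature precedes the fluorescence measurement.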

In assay [17] the target is Bile acid receptor (Homo sapiens) (UniProt Q96RI1). Kind of assay: qHTS assay to identify small molecule antagonists of the farnesoid-X-receptor (FXR) signaling pathway (AID 743217; active = well fitted inhibition curve with a large enough effect in the signal ratio in the repeat runs, not every such curve was filed as active; the % refers to the signal ratio; also: % is scaled to controls: 0 for no effect and ±100 for the full control effect). A digest of the protocol: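 HEK 293T FXR-UAS-bla, 5000 cells/well; compound + CDCA 50 uM final; 16 h, 37 °C; B/G FRET substrate 2 h RT; fluorescence.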
Chain of Bile acid receptor (Homo sapiens) (Q96RI1 whole entry, looked up): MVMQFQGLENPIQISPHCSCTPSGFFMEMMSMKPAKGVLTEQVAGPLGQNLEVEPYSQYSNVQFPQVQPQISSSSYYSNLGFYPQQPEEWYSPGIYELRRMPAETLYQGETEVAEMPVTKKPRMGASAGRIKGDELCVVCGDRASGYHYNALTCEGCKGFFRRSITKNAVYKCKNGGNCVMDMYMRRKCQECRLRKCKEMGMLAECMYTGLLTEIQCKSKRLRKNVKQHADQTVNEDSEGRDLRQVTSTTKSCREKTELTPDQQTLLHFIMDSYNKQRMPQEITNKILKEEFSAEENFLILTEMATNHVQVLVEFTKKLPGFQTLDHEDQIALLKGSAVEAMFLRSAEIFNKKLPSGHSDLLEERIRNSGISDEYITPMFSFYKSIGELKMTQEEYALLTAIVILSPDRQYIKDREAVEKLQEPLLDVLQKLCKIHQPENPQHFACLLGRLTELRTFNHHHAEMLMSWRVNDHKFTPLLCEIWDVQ
Assay [18] shares this target. As to the kind of experiment: qHTS assay to identify small molecule agonists of the farnesoid-X-receptor (FXR) signaling pathway (AID 743220; active = well fitted activation curve with a large enough effect in the signal ratio in the repeat runs, not every such curve was filed as active; the % refers to the signal ratio; also: % is scaled to controls: 0 for no effect and ±100 for the full control effect). Summed up: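 Beta-lactamase reporter under UAS control in GeneBLAzer FXR HEK 293T cells (5000/well) measured with LiveBLAzer FRET substrate after 2 h at room temperature. Compound exposure lasted 16 h at 37C.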
Assay [19] addresses Peroxisome proliferator-activated receptor delta (Homo sapiens) (UniProt Q03181). Kind of assay: qHTS assay to identify small molecule antagonists of the peroxisome proliferator-activated receptor delta (PPARd) signaling pathway (AID 743215; active = well fitted inhibition curve with a large enough effect in the signal ratio in the repeat runs, not every such curve was filed as active; the % refers to the signal ratio). Summed up: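 Read-out is beta-lactamase FRET fluorescence, measured 2 h after substrate addition at room temperature. Beforehand, UAS-bla HEK293H cells carrying the PPARd reporter were exposed to compounds with L165041 at 300 nM final for 17 h at 37 C.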

In assay [20] the target is Retinoic acid receptor RXR-alpha (Homo sapiens) (UniProt P19793). Kind of assay: qHTS assay to identify small molecule agonists of the RXR signaling pathway (AID 1159527; calls by dose curve; also: % is scaled to controls: 0 for no effect and ±100 for the full control effect; nearly all actives have a fitted effect of over 35% in size). A digest of the protocol:
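Compounds in DMSO were added to RXR-alpha-UAS-bla HEK 293T cells kept in 2% charcoal-stripped serum, and incubated 16 hr at 37 C with 5% CO2. Reporter signal came from a 2 hr B/G FRET substrate step.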

Chain of Retinoic acid receptor RXR-alpha (Homo sapiens) (P19793 whole entry, looked up): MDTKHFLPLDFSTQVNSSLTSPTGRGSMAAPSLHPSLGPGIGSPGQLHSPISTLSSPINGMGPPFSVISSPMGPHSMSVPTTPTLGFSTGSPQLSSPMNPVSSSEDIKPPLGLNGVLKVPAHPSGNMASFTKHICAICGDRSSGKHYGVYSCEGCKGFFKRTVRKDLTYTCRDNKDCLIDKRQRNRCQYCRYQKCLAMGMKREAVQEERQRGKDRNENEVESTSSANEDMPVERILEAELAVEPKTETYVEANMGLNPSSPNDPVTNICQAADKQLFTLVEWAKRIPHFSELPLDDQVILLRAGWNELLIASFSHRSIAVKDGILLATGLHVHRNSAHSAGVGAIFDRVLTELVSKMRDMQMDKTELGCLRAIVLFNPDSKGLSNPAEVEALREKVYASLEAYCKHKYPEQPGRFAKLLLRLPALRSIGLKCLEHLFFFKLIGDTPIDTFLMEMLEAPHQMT
Chain of Vitamin D3 receptor (Homo sapiens) (P11473 whole entry, looked up): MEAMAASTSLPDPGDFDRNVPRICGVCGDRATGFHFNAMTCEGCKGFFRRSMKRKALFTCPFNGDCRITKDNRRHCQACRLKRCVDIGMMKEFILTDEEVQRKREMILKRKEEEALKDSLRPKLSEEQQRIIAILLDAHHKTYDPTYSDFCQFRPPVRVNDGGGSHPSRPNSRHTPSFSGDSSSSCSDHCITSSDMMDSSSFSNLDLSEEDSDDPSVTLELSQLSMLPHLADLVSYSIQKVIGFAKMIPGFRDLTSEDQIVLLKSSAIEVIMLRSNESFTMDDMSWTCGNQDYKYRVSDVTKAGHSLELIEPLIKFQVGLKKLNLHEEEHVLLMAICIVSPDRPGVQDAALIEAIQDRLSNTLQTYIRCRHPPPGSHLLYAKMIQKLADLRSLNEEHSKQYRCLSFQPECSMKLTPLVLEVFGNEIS
Chain of Peroxisome proliferator-activated receptor delta (Homo sapiens) (Q03181 whole entry, looked up): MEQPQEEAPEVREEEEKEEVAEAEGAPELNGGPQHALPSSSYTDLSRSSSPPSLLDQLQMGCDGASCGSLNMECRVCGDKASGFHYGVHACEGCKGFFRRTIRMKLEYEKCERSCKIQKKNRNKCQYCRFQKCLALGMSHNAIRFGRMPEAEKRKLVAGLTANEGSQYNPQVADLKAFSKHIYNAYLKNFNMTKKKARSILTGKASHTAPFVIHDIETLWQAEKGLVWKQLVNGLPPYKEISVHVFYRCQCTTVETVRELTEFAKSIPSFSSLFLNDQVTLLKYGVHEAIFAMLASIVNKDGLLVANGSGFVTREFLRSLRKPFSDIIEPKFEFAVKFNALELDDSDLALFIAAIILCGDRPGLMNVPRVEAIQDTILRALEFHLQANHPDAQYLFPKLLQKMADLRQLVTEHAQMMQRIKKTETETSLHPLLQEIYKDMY

`O=C1CCCCCO1`: the Potency entry in assay [1], in assay [2], in [3], in assay [4], in assay [6] and in [7] was “inactive” throughout. The Potency result in assay [8], in [9], in [10], in [12], in assay [13] and in assay [14] was “inactive” each time. Besides, the Potency result in [15] is “inactive”. For the same compound, the outcome in [5] and in assay [11] was inactive.

For the compound `COc1ccc(C(C)=O)cc1`, the Potency entry in [2], in assay [4], in assay [6], in assay [7], in assay [8] and in assay [9] was “inactive” throughout. The Potency result in assay [10], in [12], in assay [13], in assay [14] and in [15] was “inactive” throughout. Further, the call in [11] was inactive.

With `O=C(CCN1CCN2CCCC2C1)N1c2ccccc2Sc2ccc(Cl)cc21` (stereo not given), the Potency entry in assay [1], in assay [4], in assay [6], in [7], in assay [9] and in assay [10] was “inactive” each time. Moreover, the call in [5] and in assay [11] was inactive. The activity, negative = cytotoxicity in [12] was -0.0801% [at 19 µM]. Moreover, in [13], the activity change, negative = inhibition is -2.48% [at 19 µM]. In addition, the viability change, negative = cytotoxic in assay [14] was -1.69% [at 15.8 µM]. Besides, the activation in [15] was -5.81% [at 15.8 µM].

Regarding `NCc1ccccc1`, the Potency entry in assay [1], in assay [2], in [3], in [6], in assay [7] and in [9] was “inactive” in each case. Besides, the Potency entry in assay [10], in assay [12], in assay [13], in [14] and in [15] was “inactive” in each case. Besides, the compound was classed as inactive in assay [5] and in assay [11].

On to `COCCOCCOCCOCCOC`, for which the Potency entry in assay [1], in assay [2], in assay [3], in [6], in [7] and in assay [8] was “inactive” in each case. Further, the Potency result in [9], in [10], in assay [12], in [13], in assay [14] and in [15] was “inactive” in each case. The compound was called inactive in assay [16] and in assay [11].

`O=C=NC1CCC(CC2CCC(N=C=O)CC2)CC1` (stereo not given): the compound was classed as inactive in assay [16], in assay [5] and in assay [11]. The Potency result in [2], in assay [6], in assay [7], in [9], in assay [10] and in [12] was “inactive” throughout. Also, the Potency entry in [13], in assay [14] and in [15] was “inactive” each time.

On to `CCCCCCCCCO`, for which the Potency entry in assay [1], in [2], in assay [3], in assay [4], in [6] and in assay [8] was “inactive” throughout. The Potency entry in assay [9], in assay [10], in assay [12], in [13] and in assay [14] was “inactive” each time. For the same compound, the compound was classed as inactive in assay [17], in assay [18], in [5] and in assay [11].

In the case of `CC1CCc2cc(F)cc3c(=O)c(C(=O)O)cn1c23` (stereo not given), the Potency entry in assay [1], in assay [2], in [3], in assay [7], in assay [8] and in assay [9] was “inactive” throughout. The Potency entry in assay [10], in [12], in assay [13] and in assay [14] was “inactive” throughout. The compound was classed as inactive in [16], in assay [17], in [18] and in assay [11].

As for `CN1CCC(=C2c3ccccc3CCc3sccc32)CC1`, the compound was classed as inactive in [16], in assay [19], in assay [18] and in assay [11]. For the same compound, the Potency result in assay [7], in assay [9], in assay [10], in assay [12], in assay [13] and in [14] was “inactive” in each case. Also, in assay [20], the Potency result is “inactive”.

As to `CN1CCC(=C2c3ccccc3C=Cc3ccccc32)CC1`, the call in assay [18], in [5] and in [11] was inactive. Also, the Potency result in [4], in [6], in [7], in assay [8], in [9] and in assay [10] was “inactive” throughout. The Potency entry in [12], in assay [13], in assay [14] and in assay [20] was “inactive” in each case.

With `C=C(C)C(=O)OC(C)C`, the Potency entry in assay [1], in assay [2], in [4], in assay [6], in assay [8] and in [9] was “inactive” each time. Also, the Potency result in assay [10], in [12], in assay [13], in assay [14] and in assay [20] was “inactive” throughout. The outcome in [5] and in assay [11] was inactive.

`CC(Cc1cccc(C(F)(F)F)c1)NCCOC(=O)c1ccccc1` (stereo not given): the Potency in [1] was 21.1 µM (active); in [2] it was 18.8 µM (active); in [3] it was 21.1 µM (active); in [7], 23.7 µM (active); in assay [8], 16.9 µM (active). Also, the compound was classed as inactive in assay [16] and in [11]. Also, the Potency entry in assay [9], in assay [10], in assay [12], in assay [13] and in assay [14] was “inactive” in each case.

Consider `Cn1sccc1=O`, for which the Potency result in assay [1], in assay [2], in assay [3], in assay [6], in [8] and in assay [9] was “inactive” each time. Besides, the Potency entry in [10] and in [14] was “inactive” each time. The call in assay [16], in assay [19], in assay [17] and in assay [11] was inactive. The Potency was 61.1 µM (active) in assay [12] and 30.6 µM (active) in assay [13].
